Screening results (PubChem BioAssay)
An excerpt weighted towards active compounds, which were near 10% of everything screened.
PLK1 PBD inh: blocks phosphopeptide binding to human PLK1 polo-box domain; P53350; Plk1 PBD binding of FITC phosphopeptide, fluorescence polarization; Potency, µM, without a hit: max response, negative = inhibition, most hits filed as inhibitors; 2.8% of 360,000 active; AID 720504; also: potency is read from the fitted curve at half-maximal effect; series mostly up to about 57 µM; nearly all actives have a fitted effect of over 65% in size
G9a inh: inhibitors of human histone lysine methyltransferase G9a | Potency, µM (series often up to 102 µM), for the others: top-dose activity, negative = inhibition, hits mostly inhibitors | AID 504332 | G9a H3K9 monomethylation, AlphaScreen, 2 h | 8.8% of 350,000 active; also: potency is read from the fitted curve at half-maximal effect; nearly all actives have a fitted effect of over 75% in size
Target sequence (Q96KQ7 913-1193 limits assumed): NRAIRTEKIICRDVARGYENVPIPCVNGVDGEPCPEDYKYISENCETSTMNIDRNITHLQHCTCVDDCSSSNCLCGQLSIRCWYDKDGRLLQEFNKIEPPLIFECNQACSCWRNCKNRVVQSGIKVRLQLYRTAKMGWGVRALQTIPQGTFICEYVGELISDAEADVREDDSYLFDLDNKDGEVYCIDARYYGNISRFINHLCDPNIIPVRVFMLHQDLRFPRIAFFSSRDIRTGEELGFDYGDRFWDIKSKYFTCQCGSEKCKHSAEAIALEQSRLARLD
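G9a (20 nM) was preincubated 15 min with compound, then reacted 2 h at room temperature with 500 nM biotin-H3K9 peptide and 20 µM SAM. Monomethyl-H3K9 detected by AlphaScreen using anti-H3K9me1 antibody.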
CCT chaperon mod: cytosolic chaperonin activity modulation | purified chaperonin ATPase assay, HTRF ADP detection, 30 min | activity change, % (concentration not given with the values), hits read low | 0.3% of 360,000 active; in the data active = activity change below about -30%
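Nucleotide hydrolysis assay: TRiC at 20–40 nM final (set by batch activity) with 10 uM ATP, 30 min at 37 °C, in presence of 76 uM compound. Detection by competitive ADP HTRF, 30 min ambient.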
VDR inh: inhibitors of human vitamin D receptor. VDR-SRC2-3 peptide fluorescence polarization, 2 h. 0.93% of 400,000 active. Potency, µM, without a hit: max response, negative = inhibition, usual class: inhibitors. AID 504847; also: potency is read from the fitted curve at half-maximal effect
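VDR–SRC2-3 interaction, FP format. Cmpds 23 nl via pintool, brief spin, 2 h ambient incubation.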
MmCpn inh: inhibitors of Methanococcus maripaludis chaperonin TRiC (MmCpn). purified Mm-Cpn ATPase, ADP Transcreener TR-FRET. Potency, µM (top dose mostly 76.9 µM), for inactives: top-dose activity, negative = inhibition, most hits filed as inhibitors. 0.031% of 330,000 active. AID 504842; also: potency is read from the fitted curve at half-maximal effect; nearly all actives have a fitted effect of over 80% in size
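Purified archaeal chaperonin (25 nM final) was preincubated with compound for 10 min at 37°C, then ATP (10 uM final) was added for 30 min at 37°C in Tris pH 7.4/KCl/MgCl2/DTT buffer. ADP was quantified by HTRF Transcreener TR-FRET.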
Sfp PPTase inh: inhibitors of Bacillus subtilis Sfp phosphopantetheinyl transferase | Potency, µM, for inactives: largest response in the series, negative = inhibition, usual class: inhibitors | Q9F4F7 | 3.5% of 310,000 active | Biochemical Sfp PPTase activity, qHTS;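 also: the enzyme is Sfp with the accession as filed and its product quenches rhodamine fluorescence; potency is read from the fitted curve at half-maximal effect; 0% = enzyme reaction without inhibitor and -100% = no enzyme wells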
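Fluorescence-quenching assay with 15 nM Sfp, 5 uM rhodamine-CoA and 12.5 uM BHQ-2-labelled ybbR peptide in pH 7.6 Hepes/MgCl2 buffer. Enzyme was pre-incubated with compound for 15 min at room temperature. Rate was taken from the 30-min fluorescence change (525/598 nm).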
* hit, by the source's call; ? = inconclusive; nt = no result given; [ ] = another dose, or the depositor's remark. Unless noted, calls follow the shape of the dose curve; as a rule, active = well fitted curve in the direction sought with a large enough effect; inconclusive = small, poorly fitted or top-dose-only effect, or another doubt; inactive = no such curve, though single readings can be large; an effect the other way counts as inactive or inconclusive. Unless noted, % is scaled to controls: 0 for no effect and ±100 for the full control effect.

SMILES	PLK1 PBD inh	G9a inh	CCT chaperon mod	VDR inh	MmCpn inh	Sfp PPTase inh
Cc1cccc(NC(=S)NC(=O)/C=C/c2ccco2)c1	?	25.1µM*	-1.6	?	-3.2%	?
CCC/C(O)=C1\C(=O)CC(C)(C)CC1=NCCO	-1.1%	5.7%	-2.6	-8.2%	0.4%	0.8%
COCC#Cc1ccc(C2NC(C(=O)O)CCC2C)cc1 (configuration not stated)	nt	nt	nt	nt	nt	13.2%
COC(=O)C(CCSC)NC(=O)C1CCN(c2ncnc3c2nc2n3CCCCC2)CC1 (configuration not stated)	nt	14.3%[59 µM]	nt	15.8%	nt	nt
CC(NC(=O)c1ccc(N(C)C)cc1)C1CC2CCC1C2 (configuration not stated)	-7.9%	2.4%[59 µM]	-44.2*	-16.6%	-11.0%	11.6%
CCOC=C1SC(=S)N(c2ccccc2OC)C1=O	?	nt	2.0	nt	nt	nt
Cc1ccc2nc(C3CCN(C(=O)c4ccco4)CC3)[nH]c2c1	-4.8%	56.2µM*	1.8	-0.9%	-0.2%	9.8%
Cc1ccc(C(=O)CSc2n[nH]c(C)n2)cc1	29.9µM*	10µM*	1.2	?	2.3%	89.1µM*
COc1cccc2c1Oc1ncccc1N(C(=O)CCC(=O)NCCC(C)C)C2	nt	-3.1%[59 µM]	nt	2.3%	nt	nt
Nc1nc(-c2ccco2)cs1	-6.4%	44.7µM*	-0.9	2.4%	-3.8%	50.1µM*
CC1Cc2ccccc2N1C(=S)Nc1cccc(S(=O)(=O)N(C)C)c1 (configuration not stated)	-2.8%	39.8µM*	-0.6	-2.2%	-0.1%	-30.5%
CC1CN(CCOc2ccc([N+](=O)[O-])cc2)CC(C)O1 (configuration not stated)	-2.4%	2.51µM*	-0.7	-15.0%	0.7%	-25.0%
COC(=O)c1sc(-c2ccccc2)cc1NC(=O)C1CC1	-6.6%	129.0%	1.3	17.0%	-9.5%	44.7µM*
O=C(Nc1nnc(Cc2ccc(Cl)cc2)s1)C1CCCO1 (configuration not stated)	23.8µM*	28.2µM*	-1.8	-6.6%	-15.2%	-26.9%
Clc1ccccc1CNc1nc2ccccc2c2nc(-c3cccnc3)nn12	nt	1.8%[59 µM]	nt	-12.7%	nt	nt
COc1ccc(C)cc1NC(=O)CSc1ccc(-c2ccco2)nn1	?	39.8µM*	-1.4	?	-0.8%	17.8µM*
Cc1cccn2c3c(c(=O)nc12)C(c1ccc(F)cc1)CC(=O)N3 (configuration not stated)	nt	2.9%[59 µM]	nt	17.9%	nt	nt
COC(=O)c1cc2oc3ccccc3c2n1CC(=O)Nc1ccc(F)c(Cl)c1	nt	-4.2%[59 µM]	nt	-1.6%	nt	nt
CCC(=O)OCC(=O)Nc1ccc(OC)cc1[N+](=O)[O-]	-13.9%	-36.5%	-0.6	5.5%	2.7%	17.7%
Cc1ccccc1NC(=O)c1cccc2c(=O)c3c([nH]c12)CCCC3	nt	?	nt	7.7%	nt	nt
Cc1nc([N+](=O)[O-])c(Br)n1CC(=O)c1ccc(Cl)cc1	?	50.1µM*	-1.4	?	-0.1%	4.7%
CC(Oc1ccc(S(=O)(=O)N2CCCC2)cc1[N+](=O)[O-])C(=O)N(C)c1ccccc1 (configuration not stated)	-4.5%	-11.6%[2.33 µM]	2.2	5.2%	1.0%	nt
CCOc1ccc(CNC(=O)Cn2cc3c(n2)-c2c(oc(C(=O)N4CCOCC4)c2C)CC3)cc1	nt	?	nt	-2.8%	nt	nt
Cc1cc(N2C(=O)C(O)=C(C(=O)c3cc4ccccc4o3)C2c2ccc(OC(C)C)cc2)no1 (configuration not stated)	?	35.5µM*	-1.1	-0.9%	-5.9%	9.5%
O=C(O)c1cccc(N2CCCC2=O)c1	-13.7%	50.1µM*	-2.5	-3.7%	0.4%	-6.2%
SMILES	PLK1 PBD inh	G9a inh	CCT chaperon mod	VDR inh	MmCpn inh	Sfp PPTase inh
O=C(NC(=S)N1CCN(C2CCCCC2)CC1)c1ccccc1	-10.9%	50.1µM*	-22.0	-8.5%	0.7%	-15.8%
CCOC(=O)CSc1nnc(Cc2cc(=O)[nH]c(=O)[nH]2)n1-c1ccc(Cl)cc1	?	50.1µM*	-2.8	?	-0.8%	-2.9%
COC(=O)c1ccc(C(NC(=O)OCc2ccccc2)/C(=C/[C@@H](C)C(=O)NCC2CC2)c2cccnc2)cc1 (some centres not stated)	nt	nt	nt	nt	nt	32.0%
Cc1nn(C)c(Oc2cccc(Cl)c2)c1C#N	8.44µM*	22.7%	1.5	?	2.0%	3.0%
Cc1nn(CCCC(=O)NCc2ccc(F)cc2)c(=O)c2c1sc1ccccc12	nt	?	nt	13.2%	nt	nt
COCCNCC(=O)N1CCCCCC1	-14.0%	8.91µM*	-1.3	1.0%	-3.1%	0.3%
